Measured values reported in PubChem BioAssay AID1159580 (chemical genetic matrix, 2015).
Values joined by “and” are separate entries in the source; they are usually repeats but may differ in a detail not shown here. Equal values may be shown once. In all, about 5,500 compounds went through this assay and about 2,000 (36%) were called active. Roughly 18% stayed inconclusive and do not appear here. Rule as the data show it: active = normalized growth mostly below about 0.91 (no sharp cut-off); inconclusive = no clear call, values can overlap the other calls; inactive = mostly above about 0.92. The list shows a part of the results.

Assay: chemical genetic growth profiling, strain panel (AID 1159580);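 also: tested at 20 µM; growth read once vehicle control cultures reached saturation at 30 °C; 1 = growth at the plate median or of vehicle wells; lower values mean less growth of the strain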
Settings: growth OD
[1] = S. cerevisiae deletion strains, locus YMR307W, strain GAS1, active compounds read low
[2] = S. cerevisiae deletion strains, locus YNL322C, strain KRE1, active compounds read low

Measured: normalized growth

N[C@@H](C(=O)N[C@@H]1C(=O)N2C(C(=O)O)=C(Cl)CS[C@H]12)c1ccccc1
inactive: S. cerevisiae deletion strains, locus YAL013W, strain DEP1, active compounds read low 1.01 | S. cerevisiae deletion strains, locus YBR021W, strain FUR4, active compounds read low 1 | S. cerevisiae deletion strains, locus YBR229C, strain ROT2, active compounds read low 1.02 | S. cerevisiae deletion strains, locus YCL029C, strain bik1, active compounds read low 1.03 | S. cerevisiae deletion strains, locus YDL035C, strain GPR1, active compounds read low 1.01 | S. cerevisiae deletion strains, locus YDL074C, strain BRE1, active compounds read low 1.02 | S. cerevisiae deletion strains, locus YDL101C, strain DUN1, active compounds read low 1.01 | S. cerevisiae deletion strains, locus YDL134C, strain PPH21, active compounds read low 1.01 | S. cerevisiae deletion strains, locus YDL185W, strain tfp1, active compounds read low 1.02 | S. cerevisiae deletion strains, locus YDL192W, strain arf1, active compounds read low 1.02 | S. cerevisiae deletion strains, locus YDR101C, strain arx1, active compounds read low 1.01 | S. cerevisiae deletion strains, locus YDR150W, strain NUM1, active compounds read low 1.01 | S. cerevisiae deletion strains, locus YDR162C, strain NBP2, active compounds read low 1.02 | S. cerevisiae deletion strains, locus YDR318W, strain mcm21, active compounds read low 1.02 | S. cerevisiae deletion strains, locus YDR388W, active compounds read low 1.02 | S. cerevisiae deletion strains, locus YDR502C, strain sam2, active compounds read low 1.02 | S. cerevisiae deletion strains, locus YEL061C, strain CIN8, active compounds read low 1.01 | S. cerevisiae deletion strains, locus YER110C, active compounds read low 1.03 | S. cerevisiae deletion strains, locus YER155C, strain BEM2, active compounds read low 1 | S. cerevisiae deletion strains, locus YER167W, strain BCK2, active compounds read low 1.01 | S. cerevisiae deletion strains, locus YGL078C, strain dbp3, active compounds read low 1.02 | S. cerevisiae deletion strains, locus YGL086W, strain mad1, active compounds read low 1.01 | S. cerevisiae deletion strains, locus YGL248W, strain PDE1, active compounds read low 1.02 | S. cerevisiae deletion strains, locus YGR078C, strain PAC10, active compounds read low 1.01 | S. cerevisiae deletion strains, locus YGR135W, strain pre9, active compounds read low 1.01 | S. cerevisiae deletion strains, locus YGR229C, strain SMI1, active compounds read low 1.01 | S. cerevisiae deletion strains, locus YGR252W, strain gcn5, active compounds read low 1.04 | S. cerevisiae deletion strains, locus YHR030C, strain SLT2, active compounds read low 1.01 and 0.982 | S. cerevisiae deletion strains, locus YHR079C, strain IRE1 (second series), active compounds read low 1.02 | S. cerevisiae deletion strains, locus YHR079C, strain IRE1, active compounds read low 0.976 | S. cerevisiae deletion strains, locus YHR094C, strain hxt1, active compounds read low 1.02 | S. cerevisiae deletion strains, locus YHR129C, strain ARP1, active compounds read low 1.01 | S. cerevisiae deletion strains, locus YHR200W, strain rpn10, active compounds read low 1.03 | S. cerevisiae deletion strains, locus YIL066C, strain RNR3, active compounds read low 1.03 | S. cerevisiae deletion strains, locus YIL073C, strain SPO22, active compounds read low 1.08 | S. cerevisiae deletion strains, locus YIL125W, strain kgd1, active compounds read low 1.02 | S. cerevisiae deletion strains, locus YIR030C, strain dcg1, active compounds read low 1.03 | S. cerevisiae deletion strains, locus YJL095W, strain BCK1, active compounds read low 1.01 and 0.976 | S. cerevisiae deletion strains, locus YJL134W, strain LCB3, active compounds read low 1.01 | S. cerevisiae deletion strains, locus YJL168C, strain set2, active compounds read low 1.02 | S. cerevisiae deletion strains, locus YJL187C, strain SWE1 (second series), active compounds read low 1.02 | S. cerevisiae deletion strains, locus YJR043C, strain POL32, active compounds read low 1.01 | S. cerevisiae deletion strains, locus YJR066W, strain TOR1, active compounds read low 0.928 | S. cerevisiae deletion strains, locus YJR075W, strain HOC1, active compounds read low 0.999 | S. cerevisiae deletion strains, locus YKL009W, strain mrt4, active compounds read low 1.02 | S. cerevisiae deletion strains, locus YKL068W, active compounds read low 1.03 | S. cerevisiae deletion strains, locus YKL085W, strain MDH1 (second series), active compounds read low 1.02 | S. cerevisiae deletion strains, locus YKL085W, strain MDH1, active compounds read low 1.02 | S. cerevisiae deletion strains, locus YKL190W, strain CNB1, active compounds read low 1.01 | S. cerevisiae deletion strains, locus YKR001C, strain vps1, active compounds read low 1.02 | S. cerevisiae deletion strains, locus YLR039C, strain RIC1, active compounds read low 1.05 | S. cerevisiae deletion strains, locus YLR058C, strain SHM2, active compounds read low 1.01 | S. cerevisiae deletion strains, locus YLR102C, strain apc9, active compounds read low 1.03 | S. cerevisiae deletion strains, locus YLR113W, strain HOG1, active compounds read low 1 | S. cerevisiae deletion strains, locus YLR262C, strain YPT6, active compounds read low 1.04 | S. cerevisiae deletion strains, locus YLR268W, strain sec22, active compounds read low 1.02 | S. cerevisiae deletion strains, locus YLR330W, strain CHS5, active compounds read low 1.01 | S. cerevisiae deletion strains, locus YLR342W, strain FKS1 (second series), active compounds read low 0.986 | S. cerevisiae deletion strains, locus YLR371W, strain rom2, active compounds read low 1.01 | S. cerevisiae deletion strains, locus YLR418C, strain cdc73, active compounds read low 1.03 | S. cerevisiae deletion strains, locus YML016C, strain PPZ1, active compounds read low 1.01 | S. cerevisiae deletion strains, locus YML032C, strain rad52, active compounds read low 1.02 | S. cerevisiae deletion strains, locus YML124C, strain tub3, active compounds read low 1.02 | S. cerevisiae deletion strains, locus YMR078C, strain ctf18, active compounds read low 1.04 | S. cerevisiae deletion strains, locus YMR223W, strain ubp8, active compounds read low 1.02 | S. cerevisiae deletion strains, locus YMR263W, strain SAP30, active compounds read low 1.01 | [1] 1.05 | S. cerevisiae deletion strains, locus YNL067W, strain RPL9B, active compounds read low 1.01 | S. cerevisiae deletion strains, locus YNL128W, strain TEP1, active compounds read low 0.998 | S. cerevisiae deletion strains, locus YNL153C, strain GIM3, active compounds read low 1.01 | S. cerevisiae deletion strains, locus YNL183C, strain NPR1, active compounds read low 0.932 | S. cerevisiae deletion strains, locus YNL233W, strain BNI4, active compounds read low 1.01 | S. cerevisiae deletion strains, locus YNL250W, strain rad50, active compounds read low 1.01 | S. cerevisiae deletion strains, locus YNL271C, strain bni1, active compounds read low 1.02 | S. cerevisiae deletion strains, locus YNL298W, strain CLA4, active compounds read low 1.03 | S. cerevisiae deletion strains, locus YNL307C, strain MCK1, active compounds read low 1.02 | [2] 1.01 | S. cerevisiae deletion strains, locus YNR052C, strain pop2, active compounds read low 1.02 | S. cerevisiae deletion strains, locus YOL006C, strain TOP1, active compounds read low 1.02 | S. cerevisiae deletion strains, locus YOL012C, strain htz1 1.44 | S. cerevisiae deletion strains, locus YOL147C, strain pex11, active compounds read low 1.02 | S. cerevisiae deletion strains, locus YOR061W, strain CKA2, active compounds read low 1 | S. cerevisiae deletion strains, locus YOR069W, strain VPS5, active compounds read low 0.999 | S. cerevisiae deletion strains, locus YOR136W, strain idh2, active compounds read low 1.02 | S. cerevisiae deletion strains, locus YOR144C, strain elg1, active compounds read low 1.02 | S. cerevisiae deletion strains, locus YOR184W, strain ser1, active compounds read low 1.02 | S. cerevisiae deletion strains, locus YOR231W, strain MKK1, active compounds read low 0.987 | S. cerevisiae deletion strains, locus YOR316C, strain cot1, active compounds read low 1.02 | S. cerevisiae deletion strains, locus YPL055C, strain LGE1, active compounds read low 1 | S. cerevisiae deletion strains, locus YPL256C, strain CLN2, active compounds read low 0.971 | S. cerevisiae deletion strains, locus YPR119W, strain clb2, active compounds read low 1.03 | S. cerevisiae deletion strains, locus YPR141C, strain kar3, active compounds read low 1.03 | S. cerevisiae deletion strains, locus YPR163C, strain tif3, active compounds read low 1.02 | S. cerevisiae deletion strains, locus YPR167C, strain met16, active compounds read low 1.02 | S. cerevisiae deletion strains, strain wtn01, active compounds read low 1.02 | S. cerevisiae strains, strain wild type, active compounds read low 1.01
active: S. cerevisiae deletion strains, locus YPL241C, strain CIN2, active compounds read low 1.09 [resistant]

NC(C(=O)N[C@@H]1C(=O)N2C(C(=O)O)=C(Cl)CS[C@H]12)c1ccccc1 (stereo partly specified)
inactive: S. cerevisiae deletion strains, locus YAL040C, strain CLN3, active compounds read low 0.986 | S. cerevisiae deletion strains, locus YDR363W, strain ESC2, active compounds read low 1.03 | S. cerevisiae deletion strains, locus YER002W, strain NOP16, active compounds read low 1 | [1] 0.998 | S. cerevisiae deletion strains, locus YNL175C, strain NOP13, active compounds read low 1.01 | S. cerevisiae deletion strains, locus YNL197C, strain WHI3, active compounds read low 0.99 | S. cerevisiae deletion strains, locus YNL224C, strain SQS1, active compounds read low 1.01 | [2] 1 | S. cerevisiae deletion strains, locus YOR083W, strain WHI5 (second series), active compounds read low 0.992
